This note sets out measurements from PubChem BioAssay (NCI).

Holding throughout (experiment): NCI-60 one-dose screen, 48 h (100 = growth as untreated, 0 = no growth, -100 = all killed)
What all share (conditions): 10 µM unless noted

The subject of experiment [1] is HCT-15 colon.
In experiment [2] the test system is HT29 colon.
In experiment [3] the test system is SNB-75 CNS.
For experiment [4], the system named is SNB-19 CNS.
Experiment [5] has as its system U251 CNS.
Experiment [6] deals with PC-3 prostate.
Experiment [7] deals with SK-MEL-5 melanoma.
The subject of experiment [8] is UACC-62 melanoma.
The test system of experiment [9] is LOX IMVI melanoma.
In experiment [10] the test system is SK-MEL-28 melanoma.
The test system of experiment [11] is SK-MEL-2 melanoma.
Experiment [12] has as its system EKVX NSCLC.
Experiment [13] deals with SN12C renal.
Experiment [14] has as its system UO-31 renal.
For experiment [15], the system named is TK-10 renal.
Experiment [16] deals with ACHN renal.
For experiment [17], the system named is CAKI-1 renal.
The test system of experiment [18] is A498 renal.
Experiment [19] concerns CCRF-CEM leukemia.
Experiment [20] concerns MOLT-4 leukemia.

This is part of a sample that, as a whole, favours compounds with a hit. Of some 83,000 tested, about 20% had one in any assay.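 Testing used 96-well plates and a 48-hour single-concentration exposure. Example: -40 means 40% of the starting cells died.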 Values without a mark were called inactive. Calls of active or inactive are those of the source. The calls were made as follows: active = growth percent below 10; inactive = the rest.

For the compound `Cc1ccc2c(c1)C(C)Cc1c(N(C)C)ncnc1N2C` (stereo not given), the growth in experiment [1] was 20.6%; in experiment [2], 4.7% (active); in [3], 14%; in experiment [4] it was 43.8%; in [5], 21.3%; in [6] it was 32.8%. The growth in experiment [7] is 15%; in experiment [8], 33%; in experiment [9], 37.7%; in [10], 56.6%; in experiment [11] it was 30%; in experiment [12], 27.2%. For the same compound, the growth in experiment [13] was 44.9%; in [14], 59.1%; in experiment [15], 14.1%; in experiment [16] it was 53.3%; in experiment [17], 35.2%; in experiment [18], -9.12% (active). In addition, the growth was 21.4% in [19] and 30.6% in experiment [20].
For the compound `O=C1OC(c2ccccc2)=N/C1=C\c1ccc([N+](=O)[O-])cc1`, the growth in [1] was 104%; in [2] it was 98.8%; in experiment [3] it was 84.8%; in experiment [4], 107%; in [5] it was 102%; in experiment [6], 94.4%. The growth in experiment [7] was 99.2%; in experiment [8] it was 95.5%; in experiment [9], 96.9%; in experiment [10], 102%; in experiment [11], 105%; in experiment [12] it was 99.9%. In addition, the growth in experiment [13] is 100%; in [14], 91.7%; in [15] it was 97.4%; in experiment [16] it was 102%; in experiment [17] it was 91.5%; in experiment [18], 87.4%. Moreover, the growth in [19] is 114%; in [20], 102%.
On to `O=C(/C=C/CN1CCOCC1)Nc1cc2c(Nc3cccc(Cl)c3F)ncnc2cc1OCCOC(F)F`, for which the growth in experiment [1] was 69.2%; in experiment [2], 66.3%; in experiment [3], 63%; in experiment [4], 81.7%; in [5], 94.1%; in [6], 58.9%. Also, the growth in [7] is 86.9%; in [8], 72%; in experiment [9], 80.7%; in experiment [10] it was 101%; in experiment [11], 95.9%; in experiment [12], 29.5%. In addition, the growth in [13] is 61.8%; in experiment [14], 36.8%; in [15], 57.3%; in experiment [16], 22.2%; in [17] it was 24.9%; in experiment [18] it was 7.02% (active). Moreover, the results for the growth in experiment [19] and in experiment [20] were 102% and 77.3%, respectively.
As to `Cc1ccc2nc(-c3c(CCCO)noc3N)[nH]c(=O)c2c1`, the growth in [1] was 105%; in [2], 113%; in experiment [3], 82.2%; in [4] it was 113%; in [5], 99.6%; in experiment [6], 96%. In addition, the growth in [7] was 99.6%; in experiment [8], 104%; in experiment [9], 100%; in experiment [10], 112%; in [11] it was 105%; in [12], 101%. Besides, the growth was 111% in experiment [13]; 47% in experiment [14]; 95.5% in [15]; 113% in experiment [16]; 97.1% in experiment [17]; 104% in experiment [18]. Further, the growth in [19] was 88.5%; in experiment [20] it was 83.7%.
Turning to `Cc1c(C(=O)NCc2ccccc2)[n+](=O)c2cc(F)ccc2n1[O-]`, the growth in experiment [1] is 111%; in experiment [2], 94.4%; in experiment [3], 76.7%; in [4], 108%; in [5], 102%; in experiment [6] it was 81.9%. In addition, the growth in [7] is 86.7%; in experiment [8], 104%; in experiment [9], 97.4%; in experiment [10], 91.3%; in experiment [11], 40.8%; in experiment [12], 114%. The growth in experiment [13] is 103%; in experiment [14], 39.4%; in experiment [15], 138%; in experiment [16], 102%; in experiment [17], 79.7%; in experiment [18] it was 101%. Moreover, the growth is 52.5% in experiment [19] and 130% in experiment [20].
For the compound `CCCCNc1nnc(-c2cc(-c3cc4ccccc4o3)nn2-c2ccccc2)o1`, the growth was 95.3% in [1]; 93.6% in [2]; 102% in experiment [3]; 91.2% in experiment [4]; 82.1% in experiment [5]; 83.6% in [6]. The growth in [7] is 71.9%; in experiment [8] it was 76.7%; in experiment [9], 82.3%; in experiment [10], 108%; in experiment [11], 90.6%; in experiment [12] it was 99.4%. For the same compound, the growth in experiment [13] was 93.6%; in experiment [14], 71.3%; in experiment [15], 104%; in experiment [16], 85.9%; in [17], 97.4%; in experiment [18], 86.5%. Moreover, the figures for the growth in [19] and in experiment [20] were 80% and 68.8%, respectively.
Take `Cc1ccc2nc(SCn3nnc4ccccc4c3=O)[nH]c2c1`: the growth in experiment [1] is 125%; in [2], 102%; in experiment [3], 88%; in [4], 108%; in experiment [5], 103%; in [6], 103%. In addition, the growth in experiment [7] was 101%; in [8], 98.4%; in experiment [9], 100%; in [10], 121%; in [11] it was 69.5%; in [12], 97.1%. Also, the growth is 108% in experiment [13]; 73.8% in experiment [14]; 196% in [15]; 105% in [16]; 93.5% in [17]; 108% in experiment [18]. The figures for the growth in experiment [19] and in [20] were 102% and 71.2%, respectively.
On to `CCC(=O)Oc1ccc2c(c1)CC[C@@H]1[C@@H]2CC[C@]2(C)C[C@H](OC(=O)CC)C[C@@H]12`, for which the growth in [1] is 38.9%; in experiment [2] it was 110%; in experiment [3], 46%; in experiment [4], 77.7%; in [5], 48.3%; in experiment [6], 63.1%. The growth is 60.4% in [7]; 49.1% in [8]; 76.8% in experiment [9]; 73.7% in experiment [10]; 75.1% in experiment [11]; 62.7% in experiment [12]. Further, the growth is 70.4% in experiment [13]; 71.7% in experiment [14]; 105% in [15]; 73% in experiment [16]; 64.8% in experiment [17]; 7.94% (active) in [18]. Further, the growth in experiment [19] is 74.6%; in experiment [20] it was 51.1%.
